From the supplement of paper PMC6555819

The sequences below were run on PPARg:RXRa DBDmut IVT, anti-RXR (DBD mutation: RXRa K156A/R161A, NR concentration 270 nM, RXRa partner concentration 90 nM) (assay: PBM binding z-score (relative to random genomic background probes); higher = stronger binding; sequences stand for … in GC…GCGATTGACAGCGTAGAATGAAGG).
Summary of the method: (§1)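 Custom Agilent 4×180K protein-binding microarrays carried double-stranded probes, each with a 34-nt variable region. These regions held direct-repeat seeds, single-nucleotide variants, half-site ablations and random human genomic background sequences. Ligand-free nuclear receptor dimers were incubated on the arrays for 1 h, antibodies against each partner (one per run) detected binding, and scanned fluorescence was regression-normalized. Binding z-scores take the random background probes as reference.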

| Sequence | PBM binding z-score |
| --- | --- |
| GCTGCTAGGTCAGGTTGGTCAGCCAACGGGTACG | 2.43 |
| CATACAGGGTCAGCTAGGACAGAGTAGGGACGGC | 1.2 |
| GCATATAGGTAATACAAGGTGCAAGTCCGATTGT | 3.88 |
| TCTATTAGTTGAATGGCAACCGACGAGTCCGTTT | 2.47 |
| CAAACTTGGTCACGAAAGGTCAAAGTCGAATGAC | 2.71 |
| GCTTGTAGATCAAGGTTAAGACAGACTAAGCTAA | 1.75 |
| CCGAGCAGGCCAGGGTCACTCAAGCATTTCGCTT | -0.216 |
| ACTAGCAGGCCAAGGGTCACACAAGATTAGTCCG | 1.49 |
| TTACCACGGTGAAAGGTCGTTGATGCACGCCTTG | 0.591 |
| GCTAGCAGGCCATTTGTGTCACTCAATGACGGGC | 1.46 |
| ATCTCTAGGTTAGACTCAGTTCAGTGAAGAACGC | 3.38 |
| CGAACTAGGTCAGAACAGGACAGGGAAGGATGAT | 7.1 |
| CGTCAAAGTTCAACTAAGGTATCGTAAAGCACGC | 0.0447 |
| TGATATAGGTAAATGCTAGGTGAAAGTCCGATCT | 4.45 |
| CGTCACAGTTCAAGGTAACGTAACAGAAAGCAGC | 0.275 |
| CCTACTGGGCCATCAGGTCCTTGATATCAACGTT | 3.89 |
| TCTTGTAGATCAATAGGAGGTTAAGAAAGATCGA | 1.97 |
| CCGACTGGGGAATAAGGTTACCATAAGCCAGCCC | 1.7 |
| CCAGACAGGTGAGAAGGTTACTCAGCCTCGATTA | 0.947 |
| GGAACGAGGGCAGGTTGATAGCAGAGTTTGATGG | 2.17 |

| Sequence | PBM binding z-score |
| --- | --- |
| ATCGAAAGGTGGAGGTGAGTATAGAGAAAGGGAA | -0.413 |
| GATACAGGGTCAGCTAGAGACCAGAGTATGGAAA | 1.1 |
| TCTGCTAGGTCATTTGGTCAGCTAACGAGCTGCC | 3.73 |
| CCTCGGAGGACAGAAGGTCAGAGATGTCCGCTTT | -0.271 |
| CCTAGTTGGTCAGGACGTCACACACCGGATATGA | 0.48 |
| ATCGAAAGATCGAAGGTGAGTATACCCACCCGAA | -0.781 |
| CCGAGTAGGTTATGGGGCATTCTGGCAACGGTGA | 3.05 |
| TCATATAGGTAAATGCTAGGTGAAGGTCCGATCT | 4.03 |
| CGTCGAAGTTCAACTAAGGTAACGTAAAGCACGC | -0.101 |
| TCGAGTAAGTTACCAATGGGGCATTCAGCTTTCT | 0.719 |
| TCGAGTAGGTTACCAATGGGGCATTCGGCTTTCT | 3.25 |
| GCTTGTAGATCAAGGTTAAGAATGACTAAGCTAA | 1.74 |
| CTACCAAGGTGAACAAGGTCGTTGTTTACTATTC | 2.55 |
| CCTAGCATGCCAGGGTCACTCAAGCATTTCGCTT | -0.246 |
| CGTCCAAGGTCAAAGGTAAGTGAAGAGATGACGG | 3.99 |
| CCTAGCAGCCCAATCTGGGTCACTCAAGGCTTGA | 3.69 |
| CCTAGCAGGCCAATCTGGGTCACGCAAGGCTTGA | 4.65 |
| GCGACTGGGGCAAAGCAGGTTACCAGAAGGTTGG | 4.49 |
| CTCGAAAGGTGGGTTGAGGTGAGTATACGGATAA | 0.207 |

These sequences were tested on PPARg:RXRa IVT, anti-PPARg (NR concentration 270 nM, RXRa partner concentration 90 nM) in the same assay as above.
Summary of the method: as §1

| Sequence | PBM binding z-score |
| --- | --- |
| GCTGCTAGGTCAGGTTGGTCAGCCAACGGGTACG | 2.2 |
| CATACAGGGTCAGCTAGGACAGAGTAGGGACGGC | 2.23 |
| GCATATAGGTAATACAAGGTGCAAGTCCGATTGT | 2.81 |
| TCTATTAGTTGAATGGCAACCGACGAGTCCGTTT | 0.106 |
| CAAACTTGGTCACGAAAGGTCAAAGTCGAATGAC | 4.16 |
| GCTTGTAGATCAAGGTTAAGACAGACTAAGCTAA | 1.34 |
| CCGAGCAGGCCAGGGTCACTCAAGCATTTCGCTT | 0.461 |
| ACTAGCAGGCCAAGGGTCACACAAGATTAGTCCG | 4.04 |
| TTACCACGGTGAAAGGTCGTTGATGCACGCCTTG | 3.21 |
| GCTAGCAGGCCATTTGTGTCACTCAATGACGGGC | 0.556 |
| ATCTCTAGGTTAGACTCAGTTCAGTGAAGAACGC | 2.14 |
| CGAACTAGGTCAGAACAGGACAGGGAAGGATGAT | 7.39 |
| CGTCAAAGTTCAACTAAGGTATCGTAAAGCACGC | 1.92 |
| TGATATAGGTAAATGCTAGGTGAAAGTCCGATCT | 3.66 |
| CGTCACAGTTCAAGGTAACGTAACAGAAAGCAGC | 1.23 |
| CCTACTGGGCCATCAGGTCCTTGATATCAACGTT | 3.63 |
| TCTTGTAGATCAATAGGAGGTTAAGAAAGATCGA | 0.955 |
| CCGACTGGGGAATAAGGTTACCATAAGCCAGCCC | 1.42 |
| CCAGACAGGTGAGAAGGTTACTCAGCCTCGATTA | 1.04 |
| GGAACGAGGGCAGGTTGATAGCAGAGTTTGATGG | 1.68 |

| Sequence | PBM binding z-score |
| --- | --- |
| ATCGAAAGGTGGAGGTGAGTATAGAGAAAGGGAA | 0.772 |
| GATACAGGGTCAGCTAGAGACCAGAGTATGGAAA | 2.34 |
| TCTGCTAGGTCATTTGGTCAGCTAACGAGCTGCC | 3.88 |
| CCTCGGAGGACAGAAGGTCAGAGATGTCCGCTTT | 0.124 |
| CCTAGTTGGTCAGGACGTCACACACCGGATATGA | 0.458 |
| ATCGAAAGATCGAAGGTGAGTATACCCACCCGAA | 0.354 |
| CCGAGTAGGTTATGGGGCATTCTGGCAACGGTGA | 3.19 |
| TCATATAGGTAAATGCTAGGTGAAGGTCCGATCT | 2.74 |
| CGTCGAAGTTCAACTAAGGTAACGTAAAGCACGC | 0.723 |
| TCGAGTAAGTTACCAATGGGGCATTCAGCTTTCT | -0.101 |
| TCGAGTAGGTTACCAATGGGGCATTCGGCTTTCT | 2.7 |
| GCTTGTAGATCAAGGTTAAGAATGACTAAGCTAA | 0.924 |
| CTACCAAGGTGAACAAGGTCGTTGTTTACTATTC | 2.57 |
| CCTAGCATGCCAGGGTCACTCAAGCATTTCGCTT | 0.391 |
| CGTCCAAGGTCAAAGGTAAGTGAAGAGATGACGG | 4.46 |
| CCTAGCAGCCCAATCTGGGTCACTCAAGGCTTGA | 4.29 |
| CCTAGCAGGCCAATCTGGGTCACGCAAGGCTTGA | 5.54 |
| GCGACTGGGGCAAAGCAGGTTACCAGAAGGTTGG | 3.54 |
| CTCGAAAGGTGGGTTGAGGTGAGTATACGGATAA | 0.842 |
